Pol eta inh: qHTS for Inhibitors of Polymerase Eta | DNA polymerase eta (Homo sapiens), Q9Y253 | recombinant Pol eta, fluorescent DNA replication assay | Potency, µM (top dose mostly 114 µM), actives largely listed as inhibitors | hit rate 1.2% among 390,000 | AID 588591, 2011
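Fluorescent replication assay: 50 nM final substrate added after a 15 min room-temperature compound preincubation with 10 nM enzyme. Signal taken at 0 min and again at 10 min.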
POLB inh: qHTS Assay for Inhibitors of DNA Polymerase Beta; Potency, µM (series often up to 114 µM), actives largely listed as inhibitors; hit rate 1.3% among 340,000; AID 485314, 2010; Pol beta primer extension/strand displacement, fluorescence kinetic; P06746
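Homogeneous kinetic assay of primer extension and strand displacement by 10 nM Pol beta, preincubated 15 min at room temperature with compound before 50 nM substrate (final) was added. Read at 0 and 10 min; four-parameter Hill fit.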
PI4K2A block: qHTS for small molecular inhibitors of PI4K2A; Phosphatidylinositol 4-kinase type 2-alpha (Homo sapiens), Q9BTU6; hit rate 0.13% among 420,000; activity change, negative = inhibition, % at 76.9 µM; AID 1346378, 2018; purified PI4K2A, ADP-Glo luminescence, 1 h; active compounds read low; in the data active means activity change below about -50%; inconclusive means mostly about -30% to -49%
Target sequence (Q9BTU6 whole entry, looked up): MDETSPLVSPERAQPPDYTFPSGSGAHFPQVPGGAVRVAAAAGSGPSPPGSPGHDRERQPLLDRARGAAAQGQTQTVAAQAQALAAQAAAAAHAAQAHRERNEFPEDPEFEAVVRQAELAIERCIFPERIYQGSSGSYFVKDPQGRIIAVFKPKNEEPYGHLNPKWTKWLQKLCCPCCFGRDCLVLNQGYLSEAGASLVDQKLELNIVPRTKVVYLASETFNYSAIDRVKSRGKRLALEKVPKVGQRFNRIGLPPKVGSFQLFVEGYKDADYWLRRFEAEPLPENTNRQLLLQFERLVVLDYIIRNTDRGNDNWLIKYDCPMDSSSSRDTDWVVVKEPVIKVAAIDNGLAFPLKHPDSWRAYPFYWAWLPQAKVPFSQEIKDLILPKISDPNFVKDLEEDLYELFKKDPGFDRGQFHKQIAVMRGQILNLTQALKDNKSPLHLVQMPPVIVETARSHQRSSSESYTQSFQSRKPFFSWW
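ADP-Glo luminescence measured ADP generated by PI4K2A enzyme (4 ug/mL before mixing) with 1.2 mM PI substrate (pre-mix) and 300 microM ATP (pre-mix). Tris pH7.5 buffer with MgCl2, Triton X-100; 1 h reaction at ambient temperature.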
POLI inh: qHTS for Inhibitors of Polymerase Iota. Pol iota fluorescent replication assay, 10 min. Potency, µM (doses to about 115 µM), hits mostly inhibitors. hit rate 1% among 390,000. DNA polymerase iota (Homo sapiens), Q9UNA4
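Pol iota at 10 nM preincubated 15 min with compounds at room temperature; reaction started with fluorescent substrate, 50 nM final. Fluorescence read kinetically at 0 and 10 min; buffer-only wells as negative control.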
Pol kappa inh: qHTS for Inhibitors of Polymerase Kappa; DNA polymerase kappa (Homo sapiens), Q9UBT6; purified Pol kappa, fluorescent DNA synthesis assay, 10 min; Potency, µM (titrated, usually from 107 µM), usual class: inhibitors; hit rate 0.53% among 400,000; AID 588579, 2011
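10 nM Pol kappa preincubated 15 min at room temperature with compounds, then reaction started with substrate at 50 nM final. Fluorescence read kinetically at 0 and 10 min; buffer-only wells served as negative control.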
PI5P4K alpha inh: qHTS for Inhibitors of phosphatidylinositol 5-phosphate 4-kinase (PI5P4K) | Phosphatidylinositol 5-phosphate 4-kinase type-2 alpha (Homo sapiens), P48426 | PI5P4Kalpha enzyme, ADP-Glo luminescence, 60 min; active compounds read low | max response, % | hit rate 1.2% among 330,000 | AID 652105, 2013; active means max response of -50% or lower; inconclusive means between -30% and -50%; inactive means -30% or higher; further: value at the top dose of about 77 µM
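ADP-Glo luminescence end-point after a 60 min room-temperature kinase reaction. PI5P4Kalpha and substrate in HEPES pH 7.4 buffer with EGTA, 0.1% CHAPS and 5% DMSO; ATP at 5 microM final.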
Numbers stand for hits; - = inactive; ? = inconclusive; . = not tested or not shown. Sampled rows, rich in hits. Any-hit rate of the full collection: about 2.8%. Unless noted, the call rests on the fitted dose curve; in most records, active means well fitted inhibition curve with a large enough effect; inconclusive means small, poorly fitted or top-dose-only effect, or another doubt; inactive means no such curve, though single readings can be large or run the other way.

SMILES | Pol eta inh | POLB inh | PI4K2A block | POLI inh | Pol kappa inh | PI5P4K alpha inh
O=S1(=O)C=CCN1Cc1cn(Cc2cccc(Cl)c2)nn1 | . | . | - | . | . | .
C=CCc1ccccc1OCCSc1nc(-c2cccs2)nc2cc(=O)[nH]n12 | 79µM | 25µM | - | ? | ? | .
COc1ccc(C2CC(=O)Oc3cc(O)cc(O)c32)cc1 (stereo not drawn) | - | ? | - | - | - | -
COCCCN(C(=O)c1cc2c(s1)CCC2)c1c(N)n(Cc2ccccc2)c(=O)[nH]c1=O | ? | 12.6µM | - | 31.6µM | ? | ?
O=C(Nc1cccc(Cl)c1)c1ccccc1 | - | . | - | - | - | -
O=C(Nc1cccc(Br)c1)C1CCCC1 | - | . | - | - | - | -
O=C(O)c1ccc(N/N=C/c2ccc(-c3cccc(Cl)c3)o2)cc1 | 79µM | ? | - | ? | - | -
CCOCCCNC(=O)/C(C#N)=C/c1ccc(Cl)c([N+](=O)[O-])c1 | - | - | - | - | - | -
COc1cccc2sc3ccc(NCc4ccc5c(c4)OCO5)cc3c(=O)c12 | - | ? | - | 15.8µM | 79.4µM | -
O=C(O)CN1C(=O)/C(=C\c2ccccc2OCc2ccc(Cl)cc2)SC1=S | 79µM | ? | - | - | - | ?
CC(/C=C/c1ccccc1F)=N\NC(=O)c1ccc(Cl)cc1 | - | - | - | - | - | -68
COc1ccc(-c2cc(=O)c3c(O)cc(O[C@H]4OC(COC5OC(C)C(O)C(O)[C@H]5O)C(O)C(O)C4O)cc3o2)cc1O (stereo partly drawn) | . | . | . | . | 20µM | .
CC(C(=O)c1ccccc1)[n+]1ccc(Cl)c2ccc(Cl)cc21 (stereo not drawn) | . | . | . | - | - | .
Oc1c(Br)cc(/C=N/n2c(-c3ccccc3)n[nH]c2=S)c(Br)c1O | . | 0.251µM | . | . | . | .
N#C/C(=C\c1ccc(N2CCOCC2)o1)C(=O)NCC1CCCO1 (stereo not drawn) | - | ? | - | - | - | -
COc1ccc(N(C)S(=O)(=O)c2c(C)[nH]c(=O)[nH]c2=O)c(OC)c1 | - | - | - | 89µM | - | -
Cc1ccc2nc(-c3cccc(N)c3)[nH]c2c1 | - | - | - | - | - | -
COc1cc(C(C)=O)ccc1OCCCN1CCC(c2noc3cc(F)ccc23)CC1 | . | . | - | . | . | .
O=C(O)c1cccc(Cn2c(Cl)c(/C=N/NC(=O)c3cc4ccccc4cc3O)sc2=O)c1 | 6.3µM | 11µM | - | 8.9µM | 32µM | -73
Nc1nc(-c2ccccc2)c(CCCOc2ccc(NC(=O)CBr)cc2)c(=O)[nH]1 | ? | . | - | - | - | -59
Cc1cc(C)c(NC(=O)c2cc(S(=O)(=O)N3CCC4(CC3)OCCO4)ccc2F)c(C)c1 | - | - | - | - | - | .
COc1ccc(-c2cc3nc(CCl)[nH]c(=O)c3s2)cc1 | - | - | -50 | ? | - | ?
COc1ccccc1C(=O)NCC(=O)N/N=C/c1cc(Br)ccc1OC(=O)/C=C\c1ccco1 | - | - | - | ? | 32µM | -
Cc1ccc2[nH]c3c(N4CCc5ccccc5C4)ncnc3c2c1 | - | - | - | - | - | -
OC[C@@H]1OC(O)[C@@H](O)[C@H](O)[C@H]1O (stereo partly drawn) | . | . | . | . | - | .
SMILES | Pol eta inh | POLB inh | PI4K2A block | POLI inh | Pol kappa inh | PI5P4K alpha inh
Cc1ccnc(NS(=O)(=O)c2ccc(NC(=O)Cc3cccs3)cc2)n1 | 2.51µM | 20µM | - | 14.1µM | 31.6µM | -83.0
O=C(NC1CCCC1)c1sc(=S)n2c1[nH]c(=O)c1ccccc12 | 56.2µM | ? | - | ? | - | .
COc1cc2c(cc1OC)CN(C(=O)[C@H](C)N[C@@H](CCc1ccccc1)C(=O)O)[C@H](C(=O)O)C2 | . | . | - | . | . | .
CCN(C(=O)COC(=O)c1cc2c(s1)CCC(C)C2)c1c(N)n(Cc2ccccc2)c(=O)[nH]c1=O (stereo not drawn) | ? | . | - | ? | - | -
COc1ccc(C2NC(=O)C(C#N)=C(S)N2c2ccccc2)cc1OC (stereo not drawn) | - | - | - | - | - | ?
COc1ccccc1-c1cnc(C(O)c2ccc(C(C)(C)C)cc2)[nH]1 (stereo not drawn) | . | . | - | . | . | -
Cc1ccc(-n2c(-c3ccccc3)nsc2=NC#N)cc1 | . | . | . | 89µM | - | .
Cc1nc2sc(C(=O)NCc3ccncc3)c(N)c2c(C)c1Cl | . | . | - | . | . | .
O=C1CSC(=S)N1/N=C/c1c(F)cccc1F | - | - | - | ? | - | -
O=C(O/N=C1/CCSc2ccccc21)c1ccc(F)cc1 | - | - | - | - | - | .
O=C(O)CN1C(=O)C=CC1=O | ? | . | - | . | . | -
Cc1ccc(CN2CC(C(=O)Nc3cc(S(C)(=O)=O)ccc3Cl)CC2=O)cc1 (stereo not drawn) | ? | 14µM | - | - | - | -
COc1ccccc1C(=O)Nc1ccccc1OCc1cc(=O)n2ccccc2n1 | - | - | - | - | - | .
CCCCn1c(N)c(N(CCOC)C(=O)COC(=O)c2cc(CC)c(C)s2)c(=O)[nH]c1=O | - | . | - | - | - | -
COCCCNC(=S)Nc1cccc2ncccc12 | - | - | ? | 5.6µM | - | -
COc1ccccc1NC(=O)CSc1nc(-c2ccc(C(C)(C)C)cc2)c(C#N)c(=O)[nH]1 | . | 79µM | - | - | - | .
O=C1NC(c2ccccc2)=N/C1=C/c1ccco1 | - | 28µM | - | - | ? | -
CCN1C/C(=C/c2ccc(N3CCOCC3)cc2)C(=O)/C(=C/c2ccc(N3CCOCC3)cc2)C1 | ? | ? | - | 79.4µM | ? | -
Cc1cccc(-c2noc(-c3ccc(N4CCN(C)CC4)c([N+](=O)[O-])c3)n2)c1 | - | - | - | - | - | .
O=C1Nc2ccccc2N(C(=O)c2ccc3ccccc3c2)C1c1nc2ccccc2[nH]1 (stereo not drawn) | . | . | - | . | . | -
